Source: PubChem BioAssay (Tox21)
Where “and” joins values, the source holds several entries; their conditions need not be identical. Equal values may be shown once. Some compounds were tested as several samples or in several runs, with calls that do not always agree. Calls of active or inactive are those of the source. Unless noted, calls come from the whole dose curve; as a rule, active = well fitted curve in the direction sought with a large enough effect in the repeat runs; inconclusive = weak or mixed curves; inactive = no such curve, though single readings can be large; an effect the other way counts as inactive or inconclusive.

Experiments:
[1] = qHTS assay to identify small molecule antagonists of the thyroid receptor (TR) signaling pathway - cell viability counter screen (AID 743064); note: nearly all actives have a fitted effect of over 50% in size; note: potency is the fitted concentration of half-maximal effect
Outline: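 GH3.TRE-Luc cells, 4 h pre-plating; cpd + T3 1 nM final; 37 °C 23.5 h; CellTiter-Fluor 30 min; fluorescence read.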

[2] = qHTS assay to identify small molecule antagonists of the thyroid receptor (TR) signaling pathway (AID 743065); note: nearly all actives have a fitted effect of over 55% in size; note: potency is the fitted concentration of half-maximal effect
Outline: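 Antagonism measured as loss of luciferase signal in GH3 cells stably carrying a TRE-luciferase reporter, co-treated with compound and T3 (1 nM final) for 23.5 h at 37 C. Viability was read in the same well by CellTiter-Fluor.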

[3] = tested on: thyroid hormone receptor (rat, GH3 cells); assay: qHTS assay to identify small molecule agonists of the thyroid receptor (TR) signaling pathway (AID 743066; calls by dose curve)
[4] = target: Estrogen receptor (Homo sapiens) (UniProt P03372); assay: qHTS assay to identify small molecule antagonists of the estrogen receptor alpha (ER-alpha) signaling pathway (AID 743069; active = well fitted curve in the direction sought with a large enough effect in the signal ratio in the repeat runs, not every such curve was filed as active; inconclusive = weak or mixed curves, or effect the other way; inactive = no such curve, though single readings can be large or run the other way; the % refers to the signal ratio; note: potency is the fitted concentration of half-maximal effect)
Outline: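 Antagonist mode: compounds in DMSO were co-added with 17beta-estradiol to ER-alpha-bla HEK293 cells (2% charcoal-stripped serum) and left 18 h at 37C. Reporter inhibition was measured as FRET fluorescence after 2 h LiveBLAzer substrate at room temperature.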

[5] = qHTS assay to identify small molecule antagonists of the estrogen receptor alpha (ER-alpha) signaling pathway - cell viability counter screen (AID 743074; calls by dose curve;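 note: HEK293 cells carrying ER-alpha-UAS-bla reporter stimulated with 17beta-estradiol; nearly all actives have a fitted effect of over 45% in size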; note: potency is the fitted concentration of half-maximal effect)
[6] = target: Estrogen receptor (Homo sapiens) (UniProt P03372); assay: qHTS assay to identify small molecule agonists of the estrogen receptor alpha (ER-alpha) signaling pathway (AID 743075; calls by dose curve;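 note: HEK293 GripTite cells with ER-alpha and UAS-driven beta-lactamase reporter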; note: potency is the fitted concentration of half-maximal effect)
[7] = target: Estrogen receptor (Homo sapiens) (UniProt P03372); assay: qHTS assay to identify small molecule agonists of the estrogen receptor alpha (ER-alpha) signaling pathway using the BG1 cell line (AID 743079); conditions: BG1Luc4E2 cells, ERE-luciferase agonist, 22 h; activation: at 70.3 µM (top of the series); note: nearly all actives have a fitted effect of over 20% in size; note: potency is the fitted concentration of half-maximal effect
[8] = qHTS assay to identify small molecule antagonists of the estrogen receptor alpha (ER-alpha) signaling pathway using the BG1 cell line (AID 743080; calls by dose curve;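 note: BG1 cells stimulated with 17beta-estradiol alongside compound; nearly all actives have a fitted effect of over 25% in size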; note: potency is the fitted concentration of half-maximal effect)
Outline: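 Endogenous full-length ER-alpha in BG1-Luc-4E2 cells drives a stably integrated 4×ERE luciferase gene; compounds were tested against 17beta-estradiol over 21.5 h, with luminescence and multiplexed viability fluorescence recorded.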

[9] = qHTS assay to identify small molecule antagonists of the estrogen receptor alpha (ER-alpha) signaling pathway using the BG1 cell line - cell viability counter screen (AID 743081);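 note: compound given together with 17beta-estradiol as the ER stimulus; nearly all actives have a fitted effect of over 45% in size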
Aromatase (Homo sapiens) = Aromatase (Homo sapiens) (UniProt P11511); assay: qHTS assay to identify aromatase inhibitors (AID 743083); note: nearly all actives have a fitted effect of over 55% in size
[10] = qHTS assay to identify small molecule that activate the aryl hydrocarbon receptor (AhR) signaling pathway - cell viability counter screen (AID 743086);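 note: HepG2 liver cells carrying the AhR DRE luciferase reporter; nearly all actives have a fitted effect of over 45% in size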
Outline: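 Cytotoxicity counter screen: CellTiter-Fluor signal (30 min, 37 C) in 4000 HepG2 cells/well carrying the DRE-luciferase reporter, following 24 h compound exposure at 37 C.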

[11] = target: Peroxisome proliferator-activated receptor gamma (Homo sapiens) (UniProt P37231); assay: qHTS assay to identify small molecule agonists of the peroxisome proliferator-activated receptor gamma (PPARg) signaling pathway (AID 743094; active = well fitted activation curve with a large enough effect in the signal ratio in the repeat runs, not every such curve was filed as active; inconclusive = weak or mixed curves, or effect the other way; inactive = no such curve, though single readings can be large or run the other way; the % refers to the signal ratio)
Outline: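 Agonism was assessed in a beta-lactamase reporter system, HEK293H cells with a stably integrated UAS-bla construct under PPARg control; the 17 h treatment at 37C preceded a 1 h room-temperature FRET substrate read.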

[12] = qHTS assay to identify small molecule antagonists of the peroxisome proliferator-activated receptor gamma (PPARg) signaling pathway - cell viability counter screen (AID 743194); note: nearly all actives have a fitted effect of over 55% in size
Outline: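 Viability was measured as CellTiter-Glo luminescence in GeneBLAzer PPARg UAS-bla HEK293H cells. These cells had been exposed 17 h at 37 C to compounds together with rosiglitazone at 50 nM final, with the beta-lactamase readout taken in the same wells.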

[13] = qHTS assay for small molecule agonists of the antioxidant response element (ARE) signaling pathway (AID 743202; active = well fitted activation curve with a large enough effect in the signal ratio in the repeat runs, not every such curve was filed as active; inconclusive = weak or mixed curves, or effect the other way; inactive = no such curve, though single readings can be large or run the other way; the % refers to the signal ratio)
Outline: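 After 16 hours of compound treatment at 37 C, HepG2 cells with a stably integrated ARE-driven beta-lactamase reporter were loaded 2 hours at room temperature with LiveBLAzer B/G FRET substrate and fluorescence intensity measured.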

[14] = qHTS assay for small molecule agonists of the antioxidant response element (ARE) signaling pathway - cell viability counter screen (AID 743203; calls by dose curve; note: nearly all actives have a fitted effect of over 55% in size)
Outline: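 ATP content via CellTiter-Glo luminescence served as the viability measure. Cells: ARE-bla HepG2, 2,000 per well. Exposure: 16 hrs, 37C/5% CO2.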

[15] = qHTS assay for small molecule activators of the heat shock response signaling pathway (AID 743210; active = well fitted activation curve with a large enough effect in the signal ratio in the repeat runs, with a control signal flat, not every such curve was filed as active; inconclusive = weak or mixed curves; the % refers to the signal ratio)
Outline: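 Compound exposure lasted 5 h at 37 C in HeLa cells carrying a heat-shock-element-driven beta-lactamase reporter. Read-out: fluorescence intensity after 2.5 h room-temperature loading with LiveBLAzer B/G FRET substrate.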

[16] = qHTS assay to identify aromatase inhibitors - cell viability counter screen (AID 743084)
[17] = target: Aryl hydrocarbon receptor (Homo sapiens) (UniProt P35869); assay: qHTS assay to identify small molecule that activate the aryl hydrocarbon receptor (AhR) signaling pathway (AID 743085);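 note: HG2L7.5c1 human HepG2 liver cells with stably integrated DRE-driven firefly reporter; nearly all actives have a fitted effect of over 15% in size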
Outline: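 Luminescence read-out: ONE-Glo reagent, 30 min at room temperature, in HG2L7.5c1 HepG2 reporter cells treated 24 h at 37C. Viability was measured beforehand by CellTiter-Fluor fluorescence after 30 min at 37C.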

[18] = target: Peroxisome proliferator-activated receptor gamma (Homo sapiens) (UniProt P37231); assay: qHTS assay to identify small molecule antagonists of the peroxisome proliferator-activated receptor gamma (PPARg) signaling pathway (AID 743191; calls by dose curve; note: nearly all actives have a fitted effect of over 30% in size)
Outline: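 Beta-lactamase reporter under UAS control in HEK293H PPARg-bla cells; compound treatment 17 h at 37C. Read-out: fluorescence intensity after 1 h room-temperature incubation with LiveBLAzer B/G FRET substrate.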

[19] = qHTS assay for small molecule activators of the heat shock response signaling pathway - cell viability counter screen (AID 743209); note: nearly all actives have a fitted effect of over 50% in size
Outline: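 Compounds dissolved in DMSO were added to overnight-plated HSE-bla HeLa cells and left 5 h at 37 C. Cell viability was quantified by luminescence using CellTiter-Glo.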
% is set by controls: 0 for no effect and ±100 for the full control effect.

Aromatase (Homo sapiens), sequence (P11511 whole entry, looked up): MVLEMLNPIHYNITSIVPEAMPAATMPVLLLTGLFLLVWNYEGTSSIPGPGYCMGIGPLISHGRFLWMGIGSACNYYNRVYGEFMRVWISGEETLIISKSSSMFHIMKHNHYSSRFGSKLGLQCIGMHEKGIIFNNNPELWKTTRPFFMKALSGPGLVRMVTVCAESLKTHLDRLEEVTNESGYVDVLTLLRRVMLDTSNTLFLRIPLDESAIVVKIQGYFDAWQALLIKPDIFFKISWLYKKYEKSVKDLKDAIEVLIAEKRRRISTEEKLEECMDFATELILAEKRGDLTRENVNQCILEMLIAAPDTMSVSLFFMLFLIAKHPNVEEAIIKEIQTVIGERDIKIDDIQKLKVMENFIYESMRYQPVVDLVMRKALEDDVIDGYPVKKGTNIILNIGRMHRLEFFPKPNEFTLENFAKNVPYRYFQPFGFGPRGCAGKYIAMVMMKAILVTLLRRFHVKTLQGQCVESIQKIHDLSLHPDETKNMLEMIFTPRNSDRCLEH
Estrogen receptor (Homo sapiens), sequence (P03372 whole entry, looked up): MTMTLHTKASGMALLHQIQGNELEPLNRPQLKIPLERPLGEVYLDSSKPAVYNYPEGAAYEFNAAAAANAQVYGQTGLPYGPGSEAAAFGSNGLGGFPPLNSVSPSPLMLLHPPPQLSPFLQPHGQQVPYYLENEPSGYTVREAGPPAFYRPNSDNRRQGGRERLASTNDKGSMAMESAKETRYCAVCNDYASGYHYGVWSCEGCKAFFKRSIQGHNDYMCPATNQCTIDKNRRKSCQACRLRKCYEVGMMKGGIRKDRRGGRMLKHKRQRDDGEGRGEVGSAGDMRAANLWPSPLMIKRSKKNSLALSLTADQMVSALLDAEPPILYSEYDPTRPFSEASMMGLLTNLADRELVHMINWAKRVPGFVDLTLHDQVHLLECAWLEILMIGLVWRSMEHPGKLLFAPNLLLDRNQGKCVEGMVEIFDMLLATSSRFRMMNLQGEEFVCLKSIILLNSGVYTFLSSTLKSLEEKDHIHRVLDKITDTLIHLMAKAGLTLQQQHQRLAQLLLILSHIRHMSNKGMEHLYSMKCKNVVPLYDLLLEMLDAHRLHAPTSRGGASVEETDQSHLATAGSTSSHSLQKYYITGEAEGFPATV
Aryl hydrocarbon receptor (Homo sapiens), sequence (P35869 whole entry, looked up): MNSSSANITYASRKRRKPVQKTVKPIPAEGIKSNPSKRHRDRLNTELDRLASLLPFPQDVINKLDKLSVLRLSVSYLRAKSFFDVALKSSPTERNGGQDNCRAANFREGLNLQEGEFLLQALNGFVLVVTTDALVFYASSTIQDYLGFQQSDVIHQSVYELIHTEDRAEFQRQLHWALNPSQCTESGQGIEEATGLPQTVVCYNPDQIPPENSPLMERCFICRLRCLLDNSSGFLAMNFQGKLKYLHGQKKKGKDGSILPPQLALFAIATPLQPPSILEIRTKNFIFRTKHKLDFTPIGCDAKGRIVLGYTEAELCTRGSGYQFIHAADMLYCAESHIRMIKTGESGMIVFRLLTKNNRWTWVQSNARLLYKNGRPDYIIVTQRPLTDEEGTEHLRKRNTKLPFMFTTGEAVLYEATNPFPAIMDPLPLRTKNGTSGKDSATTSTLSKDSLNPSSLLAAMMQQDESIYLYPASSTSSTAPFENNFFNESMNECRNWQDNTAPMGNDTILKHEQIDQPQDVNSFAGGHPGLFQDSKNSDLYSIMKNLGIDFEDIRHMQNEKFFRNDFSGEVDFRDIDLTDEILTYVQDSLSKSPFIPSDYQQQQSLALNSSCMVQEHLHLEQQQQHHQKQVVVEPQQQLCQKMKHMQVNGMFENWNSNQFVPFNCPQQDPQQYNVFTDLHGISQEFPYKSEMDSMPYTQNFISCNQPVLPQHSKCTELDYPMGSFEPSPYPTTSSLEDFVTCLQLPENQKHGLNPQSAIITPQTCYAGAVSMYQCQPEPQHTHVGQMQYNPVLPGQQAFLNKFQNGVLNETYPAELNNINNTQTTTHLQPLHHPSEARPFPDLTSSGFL
Peroxisome proliferator-activated receptor gamma (Homo sapiens), sequence (P37231 whole entry, looked up): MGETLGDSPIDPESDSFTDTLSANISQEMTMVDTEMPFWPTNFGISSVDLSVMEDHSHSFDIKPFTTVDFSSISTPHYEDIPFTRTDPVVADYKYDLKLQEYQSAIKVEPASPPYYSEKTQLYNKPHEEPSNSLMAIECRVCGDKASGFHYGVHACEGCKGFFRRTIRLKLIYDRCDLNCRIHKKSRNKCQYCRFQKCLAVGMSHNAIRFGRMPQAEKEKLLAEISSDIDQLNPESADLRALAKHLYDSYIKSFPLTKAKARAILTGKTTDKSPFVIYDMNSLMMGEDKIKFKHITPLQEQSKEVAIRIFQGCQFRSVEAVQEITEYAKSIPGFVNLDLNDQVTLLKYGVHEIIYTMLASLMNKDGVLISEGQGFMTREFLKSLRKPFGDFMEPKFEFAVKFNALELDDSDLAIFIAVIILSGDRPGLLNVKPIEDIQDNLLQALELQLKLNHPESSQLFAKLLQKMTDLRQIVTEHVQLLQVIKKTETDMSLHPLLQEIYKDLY

CCOC(=O)CC(=O)C(=O)OCC
inactive: Potency [1] | Potency [2] | outcome [3] | Potency [4] | Potency [5] | Potency [6] | Potency [7] | Potency [8] | Potency [9] | Potency (Aromatase (Homo sapiens)) | Potency [10] | Potency [11] | Potency [12] | Potency [13] | Potency [14] | Potency [15]

Nc1ccc(S(=O)(=O)O)cc1
inactive: Potency [1] | Potency [2] | outcome [3] | Potency [4] | Potency [5] | Potency [6] | Potency [8] | Potency [9] | Potency (Aromatase (Homo sapiens)) | Potency [16] | Potency [17] | Potency [10] | Potency [11] | Potency [18] | Potency [13] | Potency [14] | Potency [19] | Potency [15]
active: Potency [7] 38.8 µM

OCCSc1ccccc1
inactive: Potency [1] | Potency [2] | outcome [3] | Potency [4] | Potency [5] | Potency [6] | Potency [7] | Potency [8] | Potency [9] | Potency (Aromatase (Homo sapiens)) | Potency [16] | Potency [10] | Potency [11] | Potency [18] | Potency [12] | Potency [13] | Potency [14] | Potency [19] | Potency [15]

O=[N+]([O-])c1cccc(S(=O)(=O)NCCNS(=O)(=O)c2cccc([N+](=O)[O-])c2)c1
inactive: Potency [1] | Potency [2] | outcome [3] | Potency [4] | Potency [5] | Potency [6] | Potency [7] | Potency [8] | Potency [9] | Potency (Aromatase (Homo sapiens)) | Potency [16] | Potency [10] | Potency [11] | Potency [18] | Potency [14] | Potency [19] | Potency [15]

CC(Cl)C(Cl)Cl (configuration not stated)
inactive: Potency [1] | Potency [2] | outcome [3] | Potency [4] | Potency [5] | Potency [6] | Potency [7] | Potency [8] | Potency [9] | Potency (Aromatase (Homo sapiens)) | Potency [16] | Potency [17] | Potency [10] | Potency [11] | Potency [12] | Potency [13] | Potency [14] | Potency [19] | Potency [15]

CC1=CC(O)CC(C)(C)C1 (configuration not stated)
inactive: Potency [1] | Potency [2] | outcome [3] | Potency [4] | Potency [5] | Potency [6] | Potency [7] | Potency [8] | Potency [9] | Potency (Aromatase (Homo sapiens)) | Potency [16] | Potency [17] | Potency [10] | Potency [11] | Potency [12] | Potency [13] | Potency [14] | Potency [19] | Potency [15]

Cc1cc(O)c(C(C)C)cc1Cl
inactive and 49 µM (active): Potency [5]
inactive: Potency [1] | Potency [2] | outcome [3] | Potency [4] | Potency [6] | Potency [7] | Potency [8] | Potency [9] | Potency (Aromatase (Homo sapiens)) | Potency [16] | Potency [10] | Potency [12] | Potency [13] | Potency [14] | Potency [19] | Potency [15]

CC(CCO)CCc1ccccc1 (configuration not stated)
inactive: Potency [1] | Potency [2] | outcome [3] | Potency [4] | Potency [5] | Potency [6] | Potency [7] | Potency [8] | Potency [9] | Potency (Aromatase (Homo sapiens)) | Potency [16] | Potency [17] | Potency [10] | Potency [11] | Potency [18] | Potency [14] | Potency [19] | Potency [15]

CCC(=O)Oc1ccc(/C(CC)=C(\CC)c2ccc(OC(=O)CC)cc2)cc1
active: Potency [1] 54.5 µM | Potency [2] 30.6 µM | Potency [4] 54.9 µM [inconclusive] | Potency [6] 1.4 nM [inconclusive] | activation [7] 77.1% | Potency [8] 61.1 µM
inactive: outcome [3] | Potency [5] | Potency [9] | Potency (Aromatase (Homo sapiens)) | Potency [16] | Potency [10] | Potency [11] | Potency [14]

CCC1(C)CC(=O)NC1=O (configuration not stated)
inactive: Potency [1] | Potency [2] | outcome [3] | Potency [4] | Potency [5] | Potency [6] | Potency [7] | Potency [8] | Potency [9] | Potency (Aromatase (Homo sapiens)) | Potency [16] | Potency [17] | Potency [10] | Potency [11] | Potency [18] | Potency [12] | Potency [13] | Potency [14] | Potency [19] | Potency [15]

CCOC(=O)c1ccccc1C
inactive: Potency [1] | Potency [2] | outcome [3] | Potency [4] | Potency [5] | Potency [6] | Potency [7] | Potency [8] | Potency [9] | Potency (Aromatase (Homo sapiens)) | Potency [16] | Potency [17] | Potency [10] | Potency [11] | Potency [18] | Potency [12] | Potency [14] | Potency [19] | Potency [15]

CC(N)CN (configuration not stated)
inactive: Potency [1] | Potency [2] | outcome [3] | Potency [4] | Potency [5] | Potency [6] | Potency [7] | Potency [8] | Potency [9] | Potency (Aromatase (Homo sapiens)) | Potency [16] | Potency [17] | Potency [10] | Potency [11] | Potency [12] | Potency [13] | Potency [14] | Potency [19]

CO[Si](C)(OC)OC
inactive: Potency [1] | Potency [2] | outcome [3] | Potency [4] | Potency [5] | Potency [6] | Potency [7] | Potency [8] | Potency [9] | Potency (Aromatase (Homo sapiens)) | Potency [16] | Potency [17] | Potency [10] | Potency [11] | Potency [12] | Potency [13] | Potency [14] | Potency [15]

O=C(O)Cc1ccc(-c2ccccc2)cc1
inactive: Potency [1] | Potency [2] | outcome [3] | Potency [4] | Potency [5] | Potency [6] | Potency [7] | Potency [8] | Potency [9] | Potency (Aromatase (Homo sapiens)) | Potency [16] | Potency [17] | Potency [10] | Potency [14] | Potency [19] | Potency [15]

CC(=O)OCC(=O)[C@H]1CC[C@H]2[C@@H]3CCC4=CC(=O)CC[C@]4(C)[C@H]3CC[C@]12C
inactive: Potency [1] | outcome [3] | Potency [4] | Potency [5] | Potency [6] | Potency [8] | Potency [9] | Potency (Aromatase (Homo sapiens)) | Potency [16] | Potency [17] | Potency [10] | Potency [11] | Potency [12] | Potency [14] | Potency [19] | Potency [15]
active: Potency [2] 13.3 µM | Potency [7] 4.22 µM
